Potency and affinity values are given separately. Inconclusive results are not listed. The source made the active and inactive calls. Unless noted, how the calls were made is not given here.
How the values were obtained:
[1] = cytotoxicity in PAX8-dependent RMG-1 cells, dose response, cell-based, cherry-pick (AID 687029;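 active means signal drop whose fitted half-maximal concentration is at most twice the top valid dose, in every test run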;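 further: cells exposed to compound for 96 hours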)
[2] = cytotoxicity in IOSE-T80 ovarian epithelial cells, dose response, selectivity assay for PAX8 inhibitor project, cell-based, cherry-pick (AID 687032;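 active means fitted half-maximal concentration for viability loss no higher than twice the top valid dose, in every repeat run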;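 further: cells exposed to compound for 96 h before reading; 0% = neutral control wells and -100% = 2 µM mitoxantrone kill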)
[3] = inhibitors of CMV-promoter luciferase reporter, dose response, counter-screen for Pax8 inhibitor project, cell-based, HEK293, luminescence, dry powder (AID 743020;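 active means signal-lowering compounds whose fitted half-maximal concentration is at or below twice the top tested dose in every run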;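 further: HEK293 cells stably expressing the CMV luciferase reporter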)
[4] = non-specific cell cytotoxicity, dose response, cytotoxicity control for PAX8 inhibitor project, plate reader, dry powder samples (AID 743021)
[5] = IOSE-T80 ovarian epithelial cell cytotoxicity, dose response, cytotoxicity control for PAX8 inhibitor project, plate reader, dry powder samples (AID 743045);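 further: 0% = neutral control median and -100% = positive control median; more negative values mean more cell killing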
[6] = A2780 ovarian cancer cell cytotoxicity, dose response, cytotoxicity control, plate reader, dry powder samples (AID 743046);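 further: 0% = neutral control wells and -100% = cytotoxic reference compound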
[7] = cytotoxicity in OVCAR8 ovarian cancer cells, dose response, PAX8 project, cell-based, plate reader, dry powder samples (AID 743197)

Measured: activity change, negative = cytotoxicity

O=C(C[C@@H]1CC[C@@H]2[C@H](COC[C@@H](O)CN2C(=O)Nc2ccc(Cl)c(Cl)c2)O1)NCc1ccc(Cl)cc1
not listed: [6] | [7]
inactive: all other assays above

C[C@@H]1CCCCO[C@@H](CN(C)Cc2ccccc2)[C@H](C)CN([C@@H](C)CO)C(=O)c2cc(NC(=O)Nc3ccc(C(F)(F)F)cc3)ccc2O1
not listed: [6] | [7]
inactive: all other assays above

OC[C@@H]1[C@H](c2ccc(-c3ccc(F)cc3)cc2)[C@@H]2CN(CCC(F)(F)F)CCCCN12
not listed: [7]
inactive: all other assays above

Cc1noc(C)c1S(=O)(=O)Nc1ccc2c(c1)C(=O)N([C@H](C)CO)C[C@@H](C)[C@@H](CN(C)Cc1ccc(C(F)(F)F)cc1)OCCCC[C@H](C)O2
not listed: [7]
inactive: all other assays above

C[C@@H]1CN([C@@H](C)CO)C(=O)c2cc(NS(=O)(=O)c3ccc(F)cc3)ccc2O[C@@H](C)CCCCO[C@@H]1CN(C)Cc1ccc(C(F)(F)F)cc1
not listed: [6] | [7]
inactive: all other assays above

COc1cccc2sc(N(CCCN(C)C)C(=O)CCS(=O)(=O)c3ccccc3)nc12
not listed: [7]
inactive: all other assays above

C[C@@H]1CN([C@H](C)CO)C(=O)c2cc(NC(=O)Nc3ccc(C(F)(F)F)cc3)ccc2O[C@@H](C)CCCCO[C@H]1CN(C)C(=O)Nc1ccc(C(F)(F)F)cc1
not listed: [6] | [7]
inactive: all other assays above

C[C@@H]1CN([C@H](C)CO)C(=O)c2cc(NC(=O)Nc3ccc(C(F)(F)F)cc3)ccc2O[C@@H](C)CCCCO[C@@H]1CN(C)Cc1ccc2c(c1)OCO2
not listed: [7]
inactive: all other assays above

C[C@H]1CCCCO[C@H](CN(C)Cc2ccc(C(F)(F)F)cc2)[C@@H](C)CN([C@@H](C)CO)C(=O)c2cc(NC(=O)Cc3ccccc3)ccc2O1
not listed: [7]
inactive: all other assays above

C[C@@H]1CCCCO[C@@H](CN(C)Cc2ccc(C(F)(F)F)cc2)[C@H](C)CN([C@@H](C)CO)C(=O)c2cc(NC(=O)Cc3ccccc3)ccc2O1
not listed: [7]
inactive: all other assays above

O=C1CN(S(=O)(=O)Cc2ccccc2)C[C@@H]2[C@@H](c3ccc(C#CCC4CCCC4)cc3)[C@@H](CO)N12
not listed: [6] | [7]
inactive: all other assays above

COc1ccc2c3c(n(C)c2c1)[C@H](CO)N(C(=O)Nc1ccc(F)cc1)CC31CCN(C(=O)c2ccc3c(c2)OCO3)CC1
not listed: [6] | [7]
inactive: all other assays above

COc1ccc(-c2ccc3c(c2)[C@@H]2[C@@H](CCN2C(=O)C2CCCCC2)[C@H](CO)N3C)cc1
not listed: [6] | [7]
inactive: all other assays above

C[C@@H]1CN([C@@H](C)CO)C(=O)Cc2cc(NS(=O)(=O)c3ccc(F)cc3)ccc2O[C@H]1CN(C)Cc1ccc(Cl)c(Cl)c1
not listed: [6] | [7]
inactive: all other assays above

C[C@@H]1CCCCO[C@H](CN(C)Cc2ccc(Cl)c(Cl)c2)[C@@H](C)CN([C@@H](C)CO)C(=O)c2cc(NC(=O)Cc3ccccc3)ccc2O1
not listed: [7]
inactive: all other assays above

C[C@@H]1CN([C@@H](C)CO)C(=O)c2cc(NC(=O)Nc3ccc(C(F)(F)F)cc3)ccc2O[C@@H](C)CCCCO[C@H]1CN(C)Cc1ccncc1
not listed: [7]
inactive: all other assays above

Cc1ccc(S(=O)(=O)Nc2ccc3c(c2)C(=O)N([C@@H](C)CO)C[C@H](C)[C@@H](CN(C)Cc2ccc(C(F)(F)F)cc2)OCCCC[C@@H](C)O3)cc1
not listed: [7]
inactive: all other assays above

O=C1CN(S(=O)(=O)Cc2ccccc2)C[C@@H]2[C@@H](c3ccc(C#CC4CC4)cc3)[C@@H](CO)N12
inactive: [1] | [2] | [3] | [4] | [5] | [6] 19% [at 8 µM]

C[C@@H]1CN([C@H](C)CO)C(=O)c2c(c3ccccc3n2C)-c2ccccc2CO[C@H]1CN(C)S(=O)(=O)c1ccc(C(F)(F)F)cc1
not listed: [6] | [7]
inactive: all other assays above

C[C@@H]1CN([C@@H](C)CO)C(=O)c2cc(NC(=O)Nc3ccc(C(F)(F)F)cc3)ccc2O[C@@H](C)CCCCO[C@H]1CN(C)Cc1ccc2c(c1)OCO2
not listed: [7]
inactive: all other assays above

C[C@@H]1CN([C@@H](C)CO)C(=O)Cc2cc(NC(=O)Nc3ccc(C(F)(F)F)cc3)ccc2O[C@H]1CN(C)Cc1ccc2c(c1)OCO2
not listed: [7]
inactive: all other assays above

O=S(=O)(Nc1cccc2cccnc12)c1ccccc1
not listed: [7]
inactive: all other assays above

C[C@@H]1CCCCO[C@@H](CN(C)Cc2ccc(C(F)(F)F)cc2)[C@H](C)CN([C@H](C)CO)C(=O)c2cc(NS(=O)(=O)c3ccc(F)cc3)ccc2O1
not listed: [6] | [7]
inactive: all other assays above

C[C@@H]1CCCCO[C@H](CN(C)Cc2ccc(C(F)(F)F)cc2)[C@@H](C)CN([C@@H](C)CO)C(=O)c2cc(NS(=O)(=O)c3ccc(F)cc3)ccc2O1
not listed: [6] | [7]
inactive: all other assays above

CCCC#Cc1ccc([C@@H]2[C@H](CO)N3CCCCN(S(=O)(=O)Cc4ccccc4)C[C@@H]23)cc1
inactive: all assays above

C[C@H]1CCCCO[C@@H](CN(C)Cc2ccc(C(F)(F)F)cc2)[C@@H](C)CN([C@@H](C)CO)C(=O)c2cc(NS(=O)(=O)c3ccccc3)ccc2O1
not listed: [7]
inactive: all other assays above

C[C@@H]1CCCCO[C@@H](CN(C)Cc2ccc3c(c2)OCO3)[C@@H](C)CN([C@@H](C)CO)C(=O)c2cc(NC(=O)Nc3ccc(C(F)(F)F)cc3)ccc2O1
not listed: [7]
inactive: all other assays above

CCCC#Cc1ccc([C@H]2[C@@H](CO)N3CCCCN(S(=O)(=O)Cc4ccccc4)C[C@H]23)cc1
not listed: [7]
inactive: all other assays above

COc1ccccc1NC(=O)N1CCCCN2[C@@H](CO)[C@@H](c3ccc(C#Cc4ccccc4)cc3)[C@@H]2C1
not listed: [7]
inactive: all other assays above

C[C@@H]1CN([C@H](C)CO)C(=O)c2cc(NS(=O)(=O)c3ccc(Cl)cc3)ccc2O[C@@H](C)CCCCO[C@H]1CN(C)Cc1ccc2c(c1)OCO2
not listed: [7]
inactive: all other assays above

O=C(C1CCCC1)N1CC[C@@H]2[C@H](CO)Nc3ccc(C4=CCCCC4)cc3[C@@H]21
not listed: [7]
inactive: all other assays above

C[C@@H]1CCCCO[C@@H](CN(C)Cc2ccc(C(F)(F)F)cc2)[C@H](C)CN([C@@H](C)CO)C(=O)c2cc(NC(=O)NC3CCCCC3)ccc2O1
not listed: [7]
inactive: all other assays above

O=C(Nc1cccc(F)c1)N1CCCCN2[C@@H](CO)[C@@H](c3ccc(-c4ccccc4F)cc3)[C@@H]2C1
inactive: all assays above

Cc1cccc(S(=O)(=O)N2CCCCN3[C@H](CO)[C@H](c4ccc(C#CC(C)C)cc4)[C@H]3C2)c1
not listed: [5] | [7]
inactive: all other assays above

O=C(Nc1ccccc1F)N1CCCCN2[C@@H](CO)[C@@H](c3ccc(/C=C/c4ccccc4)cc3)[C@@H]2C1
inactive: all assays above

C[C@@H]1CN([C@@H](C)CO)C(=O)Cc2cc(NS(=O)(=O)c3cccs3)ccc2O[C@H]1CN(C)Cc1ccc(C(F)(F)F)cc1
inactive: all assays above

C[C@H](CO)N1C[C@H](C)[C@@H](CN(C)Cc2ccccc2)Oc2ccc(NC(=O)Nc3ccc(C(F)(F)F)cc3)cc2CC1=O
inactive: all assays above

C[C@H](CO)N1C[C@H](C)[C@@H](CN(C)Cc2ccc(Oc3ccccc3)cc2)Oc2ccc(NS(=O)(=O)c3ccc(Cl)cc3)cc2CC1=O
not listed: [7]
inactive: all other assays above

Cc1ccccc1S(=O)(=O)N1C[C@@H]2N[C@H](C1)C2c1ccc(-c2cccc(C#N)c2)cc1 (stereo not given in full)
not listed: [5] | [7]
inactive: all other assays above

Cc1ccc(S(=O)(=O)Nc2ccc3c(c2)CC(=O)N([C@@H](C)CO)C[C@@H](C)[C@H](CN(C)Cc2ccc(Cl)c(Cl)c2)O3)cc1
inactive: all assays above

COc1cccc(S(=O)(=O)Nc2ccc3c(c2)[C@@H]2C[C@@H](CC(=O)NCc4ccc(Cl)cc4)O[C@@H](CO)[C@@H]2O3)c1
inactive: all assays above

— PubChem BioAssay
